A selection: hits, their analogues and other compounds. The true share with any hit is near 12%.
PLK1 PBD inh: PLK1 (human) polo-box domain binding inhibition. Potency, µM, for the others: max response, negative = inhibition, hits mostly inhibitors. Plk1 PBD binding of FITC phosphopeptide, fluorescence polarization. P53350. actives 2.8% (n = 360,000). AID 720504; also: potency is read from the fitted curve at half-maximal effect; series mostly up to about 57 µM; % is scaled to controls: 0 for no effect and ±100 for the full control effect; nearly all actives have a fitted effect of over 65% in size
BAZ2B inh: blocks human BAZ2B; Q9UIF8; AlphaScreen BAZ2B-H3K14Ac peptide displacement; AID 504333; actives 4.4% (n = 360,000); Potency, µM (titrated, usually from 114 µM), without a hit: top-dose activity change, negative = inhibition, actives largely listed as inhibitors; also: potency is read from the fitted curve at half-maximal effect; % is scaled to controls: 0 for no effect and ±100 for the full control effect; nearly all actives have a fitted effect of over 60% in size
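BAZ2B (50 nM) with biotin-H3(5-23)K14Ac peptide (50 nM) in PBS pH 7.4, 0.01% Tween-20, preformed 30 min, then compound 30 min at room temperature; top concentration 110uM. AlphaScreen streptavidin donor/nickel chelate acceptor beads (10 ug/mL final), 20 min dark, signal read.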
G9a inh: inhibitors of human histone lysine methyltransferase G9a; Potency, µM (doses to about 102 µM), without a hit: top-dose activity, negative = inhibition, hits mostly inhibitors; AID 504332; G9a H3K9 monomethylation, AlphaScreen, 2 h; actives 8.8% (n = 350,000); Q96KQ7; also: potency is read from the fitted curve at half-maximal effect; % is scaled to controls: 0 for no effect and ±100 for the full control effect; nearly all actives have a fitted effect of over 75% in size
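Step 1: enzyme (final 20 nM) with compound, 15 min RT. Step 2: substrate peptide 500 nM and SAM 20 uM, 2 h RT. Step 3: anti-H3K9me1 antibody and AlphaScreen beads, 10 min, then plate read.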
HP1b binding inh: blocks HP1-beta chromodomain binding to methylated histone tails. P83916. AlphaScreen HP1-beta / biotin-H3K9me3 peptide binding. Potency, µM (series often up to 114 µM), for inactives: at the top dose activity change, negative = inhibition, actives largely listed as inhibitors. actives 0.56% (n = 390,000). AID 540317; also: potency is read from the fitted curve at half-maximal effect; nearly all actives have a fitted effect of over 70% in size
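AlphaScreen: HP1-beta (50 nM) preformed 30 min with biotin-H3(1-18)K9me3 peptide (50 nM) in PBS pH 7.4, 0.01% Tween-20. Compound added for 30 min at RT, then streptavidin donor/nickel chelate acceptor beads (10 ug/mL) for 30 min.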
PI5P4K alpha inh: inhibitors of human PI5P4K alpha. AID 652105. actives 1.2% (n = 330,000). P48426. max response, %. PI5P4Kalpha enzyme, ADP-Glo luminescence, 60 min; hits give low values; active = max response of -50% or lower; inconclusive = between -30% and -50%; inactive = -30% or higher; also: value at the top dose of about 77 µM; % is scaled to controls: 0 for no effect and ±100 for the full control effect
Target sequence (P48426 whole entry, looked up): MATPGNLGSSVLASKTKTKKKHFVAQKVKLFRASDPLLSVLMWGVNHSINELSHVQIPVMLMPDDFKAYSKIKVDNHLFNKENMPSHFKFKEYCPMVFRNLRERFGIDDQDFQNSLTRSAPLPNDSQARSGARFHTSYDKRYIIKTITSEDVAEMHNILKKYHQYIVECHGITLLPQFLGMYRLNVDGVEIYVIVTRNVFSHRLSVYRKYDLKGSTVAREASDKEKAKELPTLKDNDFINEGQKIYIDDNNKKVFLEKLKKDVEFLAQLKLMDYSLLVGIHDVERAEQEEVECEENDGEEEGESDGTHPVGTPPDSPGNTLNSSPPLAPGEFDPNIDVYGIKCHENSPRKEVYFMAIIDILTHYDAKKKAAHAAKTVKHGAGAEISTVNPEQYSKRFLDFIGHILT
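Quantitative HTS of the MLSMR library against PI5P4Kalpha with substrate. ATP added last at 5 microM final; room temperature, 60 minutes. Remaining ATP depleted, ADP converted and read as luminescence.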
JMJD2A Tudor: inhibitors of human JMJD2A Tudor domain | O75164 | Potency, µM (series often up to 114 µM), for the others: top-dose activity change, negative = inhibition, actives largely listed as inhibitors | actives 4.4% (n = 390,000) | AlphaScreen JMJD2A-Tudor / H3K4me3 peptide binding; also: potency is read from the fitted curve at half-maximal effect; % is scaled to controls: 0 for no effect and ±100 for the full control effect; nearly all actives have a fitted effect of over 50% in size
* marks the source's active call; other numbers are inactive results; u = inconclusive; x = no result given; ! = not active in a repeat; [ ] = remark or other dose. Unless noted, calls follow the shape of the dose curve; as a rule, active = well fitted curve in the direction sought with a large enough effect; inconclusive = small, poorly fitted or top-dose-only effect, or another doubt; inactive = no such curve, though single readings can be large; an effect the other way counts as inactive or inconclusive.

SMILES	PLK1 PBD inh	BAZ2B inh	G9a inh	HP1b binding inh	PI5P4K alpha inh	JMJD2A Tudor
O=C(CSc1ccc(-c2ccco2)nn1)NCc1ccc(F)cc1	-16%	1%	45µM*	13%	-27	-9%
CCOC(=O)C1(Cc2cccc(Cl)c2)CCCN(C(=O)c2ccco2)C1 (stereo not drawn)	13µM*	-16%[57.1 µM]	8%	12%	-11	u
CCCCNC(=S)NCc1ccc2c(c1)cc(C)n2C	-2%	45µM*	u	-7%	1	u
CCc1ccc(OC(=O)c2sc3ncn(Cc4cccc(F)c4)c(=O)c3c2C)cc1	x	7%	3%[59 µM]	47%	x	12%
Cc1ccc(NC(=S)N/N=C2/CCCCc3ccccc32)cc1	-26%	u	u	-20%	1	u
N#Cc1ccc(CN2CC3(CCN(C(=O)c4ccncc4)CC3)C2)cc1	x	x	-7%[12.7 µM]	x	x	x
COC(=O)c1ccc(N2C(=O)CC(Sc3n[nH]c(C)n3)C2=O)cc1 (stereo not drawn)	3.4µM*	0%	2µM*	0%	-30	-3%[11.4 µM]
CCOC(=O)C1CCN(Cc2ccc(F)c(Br)c2)CC1	-7%	50µM*	u	-50%	x	3.2µM*
CN1CCc2c(sc3c2C(=O)NC(c2cccs2)N3)C1 (stereo not drawn)	-11%	-20%	u	-18%	x	u
CCCc1nnc(NC(=O)CSc2ncn[nH]2)s1	-14%	-39%	35µM*	21%	4	-15%
O=C(COC(=O)Cc1ccc(S(=O)(=O)N2CCOCC2)s1)Nc1ccccc1	-1%	x	x	31%[57 µM]	0	-12%
COc1ccc(NC(=O)c2cc(CN3CCCC3)on2)cc1Cl	x	-20%	-25%[59 µM]	16%	x	-27%
COc1ccc(OCC(O)CN2CCCC2)cc1 (stereo not drawn)	-9%	u	x	-22%	0	79µM*
COc1ccc(C2CC(=O)c3cnc(NC(=O)c4ccco4)nc3C2)cc1 (stereo not drawn)	-7%	-28%	21%	16%	-12	-25%
CCN(C(=O)C(C)N1C(=O)/C(=C/c2cccs2)SC1=S)C1CCS(=O)(=O)C1 (stereo not drawn)	-22%	u	45µM*	38%	-13	26%
O=C(CC[C@H]1O[C@@H](n2cnc3c(NC(=O)c4ccccc4)ncnc32)[C@H](O)[C@@H]1O)NCc1nc2ccccc2[nH]1	-1%	x	x	x	-1	x
O=C(CSc1nc2nc(-c3cccs3)cc(C(F)(F)F)c2c(=O)[nH]1)Nc1ccc(F)c(F)c1	7.5µM*	u	-22%	-1%	-1	u
O=C1CS/C(=N/N=C\c2ccn[nH]2)N1	-20%	50µM*	x	17%	6	-21%
Clc1cccc(Nc2nc(-c3ccncc3)cs2)c1	4%	-15%	-34%	16%	2	-4%
O=C(CS(=O)(=O)c1cccc2nsnc12)Nc1cc(F)ccc1F	x	-18%	-2%[59 µM]	22%[57 µM]	x	-20%
CCCCN(C(=O)c1cccc(S(=O)(=O)N(CC)c2ccccc2)c1)c1c(N)n(CC(C)C)c(=O)[nH]c1=O	3%	x	x	38%	5	-11%
COc1cc(NC(=O)CSc2ccc(-c3ccco3)nn2)cc(OC)c1	-18%	-38%	u	29%	u	-32%
c1ccc(-c2nc(NCC3CCCO3)c3ccccc3n2)nc1 (stereo not drawn)	-6%	u	11%[59 µM]	53%	0	89µM*
S=c1cn[nH]c2ccccc12	u	x	x	89µM*	-15	4.5µM*
O=c1cnc2cnc(OCc3ccccc3)nc2n1Cc1ccc(F)cc1	x	x	3%[12.7 µM]	x	x	x
CC(C)Oc1ccc(C(=O)Nc2c(C(=O)Nc3cccc(F)c3)oc3ccccc23)cc1	x	-2%	u	18%	x	-8%
C=CCOc1ccc(/C=C/C(=O)N2CCCN(S(=O)(=O)c3c(C)noc3C)CC2)cc1	-1%	-5%	45µM*	19%	3	-6%
COc1ccc(NC2=C(Cl)C(=O)N(CCc3ccccc3)C2=O)cc1	9.5µM*	-1%	u	-20%	-19	u
Nc1ccc(-c2nc3ccc(C(=O)O)cc3s2)cc1	-9%	2%	40µM*	31%	-22	0%
